In all, about 18,000 sequences were measured (“log2 normalized intensity”: median about 0.36, highest 2% from about 7.3 on). The full list was thinned out, with the highest values kept by preference.

The target of this test is T1, HNF4alpha8 (COS-7 nuclear extract) (Homo sapiens, UniProt P41235-5 1-452).
T1 sequence: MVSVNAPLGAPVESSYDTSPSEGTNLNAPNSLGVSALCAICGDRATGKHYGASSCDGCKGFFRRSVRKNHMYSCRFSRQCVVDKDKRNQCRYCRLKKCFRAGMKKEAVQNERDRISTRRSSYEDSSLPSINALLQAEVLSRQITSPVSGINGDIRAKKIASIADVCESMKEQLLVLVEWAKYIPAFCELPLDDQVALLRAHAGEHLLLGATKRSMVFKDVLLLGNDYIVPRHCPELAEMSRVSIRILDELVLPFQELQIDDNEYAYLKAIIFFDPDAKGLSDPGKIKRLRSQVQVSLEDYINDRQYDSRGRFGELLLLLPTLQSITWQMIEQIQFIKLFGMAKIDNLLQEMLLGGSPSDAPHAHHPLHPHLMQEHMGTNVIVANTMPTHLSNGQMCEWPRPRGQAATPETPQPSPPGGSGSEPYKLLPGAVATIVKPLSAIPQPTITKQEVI
Nature of the test: protein-binding microarray; COS-7 nuclear extract on double-stranded Agilent 4x180k PBM; binding buffer, salt, pH and temperature not given in the material; high values mean tight binding. The note with it: chain copies: 2; label: 3' end of strand 1 on the slide; dsDNA, one strand shown. The essentials: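 Nuclear extracts came from COS-7 cells transiently transfected by CaPO4 with a human HNF4α isoform expression vector. They were applied to a custom Agilent SurePrint G3 4x180k array of ~60-nt oligonucleotides, made double-stranded, with ~44,000 test sequences spotted in quadruplicate. Bound HNF4α was imaged at 2-µm resolution on an Agilent G2565CA scanner. Binding signal was taken as background-corrected, normalized gProcessedSignal from Agilent software.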
On to “TACGTGACCTACTTAGTCTCCAGCCCCCAGGCCTAGGGAGATTAGAGTATCGGTCGA”, for which the binding signal was determined as 4.08 log2 normalized intensity.
Next, “ATCTGACCTTTGGTTAACTTCTTAACTTGGGCCTAGGGAGATTAGAGTATCGGTCGA”: 3.5 log2 normalized intensity.
Under “TGCACTTTGACCGCTCATTTGATCCTCACAGCCTAGGGAGATTAGAGTATCGGTCGA” stands 4.61 log2 normalized intensity; under “ATGTTAGTCTTGAGTCCCAAAGTCCAAAGGGCCTAGGGAGATTAGAGTATCGGTCGA”, 6.25 log2 normalized intensity.
Under “AGACTCAGCATGTCTTCTGACCTTTGGCAAGCCTAGGGAGATTAGAGTATCGGTCGA” stands 6.98 log2 normalized intensity.
Take “CACTGTCTCAGGGTCCACATTCCAGGAATAGCCTAGGGAGATTAGAGTATCGGTCGA”: the binding signal worked out at 2.44 log2 normalized intensity.
Next, “TGGGTTCAAAGGTCAGAAAAAGCTGACGCCGCCTAGGGAGATTAGAGTATCGGTCGA”: 7.25 log2 normalized intensity; “CTGCTTTTATGACCTTTGACTGCAGAAGATGCCTAGGGAGATTAGAGTATCGGTCGA”: 6.33 log2 normalized intensity; “GACATGCAGTATGGGGACTTTGGACTCCTGGCCTAGGGAGATTAGAGTATCGGTCGA”: 8.41 log2 normalized intensity.
Under “AAGGCATGGGACCTTTGCCCTTCTTGTTAAGCCTAGGGAGATTAGAGTATCGGTCGA” stands 5.47 log2 normalized intensity; under “CGTGGGCATGCCTCCCAGAGCATTGTTTATGCCTAGGGAGATTAGAGTATCGGTCGA”, -0.764 log2 normalized intensity.
Next, “TTCTGGTCAAAGGTCAATGAAGCTCTTGCTGCCTAGGGAGATTAGAGTATCGGTCGA”: 6.15 log2 normalized intensity; “CACTGGCTCTGGGGTCAAAGTCCCCTGAGCGCCTAGGGAGATTAGAGTATCGGTCGA”: 7.66 log2 normalized intensity; “CCCTGCCACTCTTTTTTAGACTTTGACCTCGCCTAGGGAGATTAGAGTATCGGTCGA”: 10.2 log2 normalized intensity.
For the sequence “CTCACCAGTGGGCCCAGAGCACAACCTTTGGCCTAGGGAGATTAGAGTATCGGTCGA”, the binding signal was found to be 1.42 log2 normalized intensity.
Next, “GGGCAGGGTCAGAACCTGCCCATGACCTTTGCCTAGGGAGATTAGAGTATCGGTCGA”: 6.45 log2 normalized intensity; “CAAGTTGGTTTACATTCTTAGAAGATAAAGGCCTAGGGAGATTAGAGTATCGGTCGA”: 0.323 log2 normalized intensity; “CCCCCCAAGTTGAAGCCATCCTCCCACCTCGCCTAGGGAGATTAGAGTATCGGTCGA”: 5.73 log2 normalized intensity.
Under “AAAGATGTTTAAATAGTGATAATGGATGGCGCCTAGGGAGATTAGAGTATCGGTCGA” stands 0.702 log2 normalized intensity; under “TCTTTCAAGATAACAAGGCAAACTTTATCAGCCTAGGGAGATTAGAGTATCGGTCGA”, -0.554 log2 normalized intensity; under “TATGTGCTCACTCCTGGGACAAGGACTTTGGCCTAGGGAGATTAGAGTATCGGTCGA”, 3.11 log2 normalized intensity.
Next, “GTCTTACTGATGGGCAAAGTTTTCAAGAATGCCTAGGGAGATTAGAGTATCGGTCGA”: 1.24 log2 normalized intensity.
With “TTGATATTTATCAAGATGAACTTTGACCCAGCCTAGGGAGATTAGAGTATCGGTCGA”, the binding signal was 11.2 log2 normalized intensity.
Next, “ACACAGGACTTGATCCAGGGCAAAGGTCATGCCTAGGGAGATTAGAGTATCGGTCGA”: 7.91 log2 normalized intensity.
Under “CCCCATATCCAGTCAATCCCGTGGACTTTGGCCTAGGGAGATTAGAGTATCGGTCGA” stands 6.13 log2 normalized intensity; under “CAAAAGTTCAAACTTTATTTGATGATGAAGGCCTAGGGAGATTAGAGTATCGGTCGA”, 0.503 log2 normalized intensity.
With “GTAATGACATGCAGTATGGGGACTTTGGACGCCTAGGGAGATTAGAGTATCGGTCGA”, the binding signal came to 7.1 log2 normalized intensity.
Next, “GTGTCATTGTTATTTACGGTGGGCACCTCAGCCTAGGGAGATTAGAGTATCGGTCGA”: 0.235 log2 normalized intensity.
As for “TGATTACCCTTATCTTATCTCCTGCTAAATGCCTAGGGAGATTAGAGTATCGGTCGA”, the binding signal was -0.759 log2 normalized intensity.
Next, “ACAACCAGGGAGATGTGAGCGACCTTTGCAGCCTAGGGAGATTAGAGTATCGGTCGA”: 4.55 log2 normalized intensity; “CACTTCTGAAAAAAATATTGAACAAAGATTGCCTAGGGAGATTAGAGTATCGGTCGA”: 0.276 log2 normalized intensity; “TTTTAAGGTCTGGCATTCTTTTTGACCTTTGCCTAGGGAGATTAGAGTATCGGTCGA”: 8.23 log2 normalized intensity.
Under “CAGCTGTCGTGTGAATAGCACTGACCAGCTGCCTAGGGAGATTAGAGTATCGGTCGA” stands 0.27 log2 normalized intensity; under “TTAAGAACTGGAGTAAAGGTCACTCTTGCTGCCTAGGGAGATTAGAGTATCGGTCGA”, 3.94 log2 normalized intensity.
Next, “CCTGAGCCTGGACCTTGGAATGTCAAGATTGCCTAGGGAGATTAGAGTATCGGTCGA”: 3.05 log2 normalized intensity; “TTTTGATCAAGGAGGACTTTGGAATGGCAGGCCTAGGGAGATTAGAGTATCGGTCGA”: 4.79 log2 normalized intensity.
Turning to “TGAATATGTACATGGACTTTGAACCAAGATGCCTAGGGAGATTAGAGTATCGGTCGA”, the binding signal was 8.87 log2 normalized intensity.
With “CTCTGTATTGTAAAAGAAAGTGAGCAGGCAGCCTAGGGAGATTAGAGTATCGGTCGA”, the binding signal came out at -0.689 log2 normalized intensity.
Next, “CTACTACTTGACCTTTGAAACATATCCAGAGCCTAGGGAGATTAGAGTATCGGTCGA”: 6.31 log2 normalized intensity.
Under “TATCTTTGGAGAATGCCTTTTGTGTAGGAGGCCTAGGGAGATTAGAGTATCGGTCGA” stands 1.69 log2 normalized intensity; under “CTTTTGAGTTTCTACCATAGACCCTGTTGGGCCTAGGGAGATTAGAGTATCGGTCGA”, 0.898 log2 normalized intensity.
Under “GTCACTGCTCAAAAACACTCAGTTAATTATGCCTAGGGAGATTAGAGTATCGGTCGA” stands -0.0424 log2 normalized intensity.
Regarding “AGGCAAAGGTGTCAGGACCTTTCTTTATGGGCCTAGGGAGATTAGAGTATCGGTCGA”, the binding signal amounted to 0.451 log2 normalized intensity.
Next, “GCCAAGGGCAGTGTTTGCCCAGCTTGAATCGCCTAGGGAGATTAGAGTATCGGTCGA”: -0.771 log2 normalized intensity.
Under “CGCTCTGAGTGACCTTTCACCCGCGCCCAGGCCTAGGGAGATTAGAGTATCGGTCGA” stands 6.45 log2 normalized intensity; under “GAGAGGCTTATGCATGGGAGATCTTCAGTAGCCTAGGGAGATTAGAGTATCGGTCGA”, -0.357 log2 normalized intensity.
Next, “TGCAGTTTCCCTATTCTCAGTGATATAAAAGCCTAGGGAGATTAGAGTATCGGTCGA”: 0.942 log2 normalized intensity; “AGGAGTGTCTTTCTCCTTGAACACAGTGTTGCCTAGGGAGATTAGAGTATCGGTCGA”: 1.24 log2 normalized intensity.
In the case of “GGGGGTTTGCAACCTTTGATAACCTACAACGCCTAGGGAGATTAGAGTATCGGTCGA”, the binding signal came to 1.37 log2 normalized intensity.
Under “ACAGCACTGACCTTTGAGAGTCAACACTGAGCCTAGGGAGATTAGAGTATCGGTCGA” stands 3.53 log2 normalized intensity.
Under “CCTGCATATCCTGACTGCTGACCTTTAAGCGCCTAGGGAGATTAGAGTATCGGTCGA” stands 5.56 log2 normalized intensity; under “ATCTCCCAGTTCTTTTGACCTTTGCCTCATGCCTAGGGAGATTAGAGTATCGGTCGA”, 8.61 log2 normalized intensity.
Consider “TTGAACCTTGGGTCTGTAATCTCACAACTCGCCTAGGGAGATTAGAGTATCGGTCGA”, for which the binding signal is 1.98 log2 normalized intensity.
Under “AGCAATGTTTCTTGTCCAGGGACTTTGAACGCCTAGGGAGATTAGAGTATCGGTCGA” stands 6.55 log2 normalized intensity.

Source of the values: article PMC10726135, “HNF4α isoforms regulate the circadian balance between carbohydrate and lipid metabolism in the liver”.
